KB-3-1 tox: kills parental KB-3-1 adenocarcinoma cells | Potency, µM (titrated, usually from 46.1 µM), hits mostly cytotoxic | KB-3-1 viability, CellTiter-Glo ATP luminescence, 72 h | 400,000 tested, 1.4% active; further: nearly all actives have a fitted effect of over 60% in size
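Cytotoxicity measured as CellTiter-Glo luminescence after 72 h at 37 C. Compound titrations were pinned onto drug-naive KB-3-1 parental adenocarcinoma cells grown in DMEM with 10% FBS, and normalized data fitted to concentration-response curves.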
DT40 TDP1 CPT: growth inhibition of DT40 Tdp1-/-;hTDP1 cells with camptothecin (screen for TDP1 inhibitors) | chicken DT40 Tdp1-/-;hTDP1 cells + 20 nM CPT, ATP luminescence, 48 h | Potency, µM (top dose mostly 46.2 µM), inactives show top-dose activity change, negative = growth inhibition, hits mostly inhibitors | 420,000 tested, 12% active; further: nearly all actives have a fitted effect of over 55% in size
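Cell growth measured by CellTiter-Glo luminescence after a minimum 48 h, 37 C compound exposure with 20 nM CPT in Tdp1-knockout DT40 cells stably expressing hTDP1, seeded 400/well; qHTS titration format.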
HT1080 IDH1KD tx: toxicity to HT-1080 IDH1 knockdown cells (counter line); HT-1080 IDH1 knockdown viability, ATP luminescence, 48 h; Potency, µM (highest dose often 46.1 µM), inactives show top-dose activity, negative = toxicity, most hits filed as cytotoxic; 360,000 tested, 2% active;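 further: 0% = DMSO wells and -100% = cell-free medium wells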
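IDH1KD HT-1080 cells, 750/well, RPMI + 5% FBS; compound pinned after 2 h settling; 48 h, 37 °C; CellTiter-Glo luminescence; % activity normalised to DMSO and no-cell wells; curves fitted, classed by r2 and efficacy.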
DT40 TDP1 no CPT: qHTS for Inhibitors of human tyrosyl-DNA phosphodiesterase 1 (TDP1): qHTS in cells in absence of CPT. DT40 Tdp1-/- hTDP1 cells, no CPT, ATP luminescence, 48 h. Potency, µM (highest dose often 46.2 µM), without a hit: at the highest dose activity change, negative = growth inhibition, actives largely listed as inhibitors. 420,000 tested, 15% active. AID 686978, 2013; further: nearly all actives have a fitted effect of over 55% in size
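Chicken DT40 Tdp1-/- cells complemented with human TDP1, screened without camptothecin (DMSO vehicle only), 400 cells/well. Compounds pin-transferred, cells incubated at 37 °C for at least 48 hr. Growth read as ATP-dependent luminescence (CellTiter-Glo, 30 min at RT).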
HT1080NT lethal: kills 2HG-producing HT-1080-NT fibrosarcoma cells; Potency, µM (top dose mostly 46.1 µM), inactives show top-dose activity, negative = less viability, actives largely listed as cytotoxic; 360,000 tested, 1.6% active; HT-1080-NT fibrosarcoma viability, CellTiter-Glo ATP luminescence, 48 h;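 further: NT is the 2HG producing partner of a matched IDH1 knockdown line; 0% = DMSO-treated cells and -100% = media-only wells without cells; nearly all actives have a fitted effect of over 55% in size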
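Fibrosarcoma NT cells, 750 per well in 5% FBS RPMI, were exposed to compound for 48 hours. Viability: CellTiter-Glo luminescence.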
KB-V1 cytotox: kills drug-selected multidrug resistant KB-V1 cells; KB-V1 MDR cells viability, CellTiter-Glo, 72 h; Potency, µM (titrated, usually from 46.1 µM), hits mostly cytotoxic; 400,000 tested, 3.4% active; further: nearly all actives have a fitted effect of over 60% in size
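In this primary screen, KB-V1 cells overexpressing P-gp are incubated with library compounds (lowest to highest concentration) for 72 h at 37 degrees C before a luminescent ATP viability read.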
* marks the source's active call; other numbers are inactive results; i = inactive; u = inconclusive; x = not tested or not shown; [ ] = dose if it differs, or a comment. Compounds with a hit are over-represented: about 19% of the library has one in this group of screens. The call rests on the fitted dose curve; in most records, active means well fitted curve in the direction sought with a large enough effect; inconclusive means small, poorly fitted or top-dose-only effect, or another doubt; inactive means no such curve, though single readings can be large; an effect the other way counts as inactive or inconclusive. Unless noted, on the % scale 0 is the no-effect control and ±100 the full control effect; potency means the concentration at half of the fitted maximal effect.

SMILES	KB-3-1 tox	DT40 TDP1 CPT	HT1080 IDH1KD tx	DT40 TDP1 no CPT	HT1080NT lethal	KB-V1 cytotox
COc1ccc(Nc2ncnc3c2cnn3-c2ccc(C)cc2)cc1Cl	i	u	x	23.1µM*	x	i
Cc1cccc(N2CCN(C(=O)COc3ccc4c(C)cc(=O)oc4c3C)CC2)c1C	u	13µM*	u	14.6µM*	-29.0%	i
Cc1ccc(-c2cc(C(=O)Nc3c(C)n(C)n(-c4ccccc4)c3=O)[nH]n2)c(O)c1C	i	-7.1%	1.4%	-23.1%	-1.4%	i
Cc1ccc2cc(C#N)c(SCC(=O)N3CCCc4ccccc43)nc2c1C	i	20.6µM*	3.0%	8.2µM*	1.3%	2.59µM*
COC(=O)c1cccc(CN2C(=O)C(C)Oc3ccc(C)cc32)c1 (stereo not given)	i	20.6µM*	0.0%	20.6µM*	-8.3%	i
COc1cc(OC)c(OC)cc1CN1CCN(Cc2cccn2C)CC1	i	3.6%	9.5%	u	19.2%	u
Cc1cc(C)c2c(=N)c3ccccc3n(CCCCCCCCn3c4ccccc4c(=N)c4c(C)cc(C)nc43)c2n1	u	10.3µM*	u	u	-27.8%	i
O=C(Nc1ccc(C(=O)OCc2cc(=O)n3ccsc3n2)cc1)c1cccc(F)c1	i	-20.4%	x	-1.4%	x	u
CN(c1ccccc1)S(=O)(=O)c1cccc(C(=O)NCC(=O)Nc2ccc(F)c(F)c2F)c1	i	u	-5.4%	16.4µM*	-3.5%	i
Cc1cccc(C)c1OCC(=O)Nc1cccc(NC(=O)c2ccco2)c1	i	u	-16.7%	u	-20.2%	u
CCOC(=O)c1ccc(NC(=S)NCc2ccccc2)cc1	i	-21.1%	-1.1%	u	-1.4%	i
COc1ccccc1NC(=O)Cn1cc(C(=O)c2ccncc2)c(=O)c2cc(C)ccc21	x	-7.4%	x	-18.6%	x	x
CC(=O)N/C(=C\c1ccccc1)C(=O)OCC(=O)Nc1cc(S(=O)(=O)N(C)C)ccc1C	i	8.8%	-20.9%	5.6%	-0.7%	i
C=C1CC2C3CCC4=CC(=O)C=C[C@]4(C)[C@@]3(F)[C@@H](O)C[C@]2(C)[C@@]1(O)C(=O)COC(C)=O (stereo not given in full)	x	-0.5%	x	-18.2%	x	x
COC(=O)Cc1c(C)c2ccc(OCC(=O)N3CCC(C)CC3)c(C)c2oc1=O	i	13µM*	10.0%	14.6µM*	-4.5%	u
O=C(Cn1cc(SCc2ccc(C(F)(F)F)cc2)c2ccccc21)N1CCCCCC1	x	18.4µM*	x	u	x	x
O=C(COC(=O)c1ccc(-n2cnnn2)cc1)Nc1cc(Cl)ccc1F	i	4.4%	9.0%	-19.8%	2.8%	i
CCOc1cc(N2CCOCC2)c(OCC)cc1NC1=NCCCCC1	i	-3.7%	7.2%	-0.7%	2.0%	i
Cc1ccc(NC(=S)NC2CC3CCCC(C2)N3Cc2cccs2)cc1 (stereo not given)	i	u	u	17.8µM*	u	u
CCOC(=O)C1(C(=O)OCC)COC(=O)C1CN1Cc2cc3ccccc3nc2C1 (stereo not given)	u	10.3µM*	u	9.2µM*	u	i
O=[N+]([O-])c1cc(-c2csc(NC(CO)c3nc4ccccc4n3CCOCCO)n2)ccc1Cl (stereo not given)	i	u	-20.7%	18.4µM*	-6.0%	i

Screens deposited in PubChem BioAssay by National Center for Advancing Translational Sciences (NCATS).
